Compound activity from PubChem.
DAX1 inh-1 = DAX1 (NR0B1) inhibitors, primary screen, cell-based, HEK293, Gal4-DAX1, luciferase luminescence; 0.99% of 340,000 active; HEK293 Gal4-DAX1 luciferase reporter; AID 504766, 2011; inhibition, % at 6.75 µM;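 active = inhibition above the mean over all tested compounds plus 3 SD, cut at about 4.2% in these data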;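 also: 0% = DAX1-transfected cells with DMSO and 100% = empty-vector control cells with DMSO; inhibition shows as a rise in luminescence from relieved DAX1 repression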
Target sequence (P51843 207-470 limits assumed): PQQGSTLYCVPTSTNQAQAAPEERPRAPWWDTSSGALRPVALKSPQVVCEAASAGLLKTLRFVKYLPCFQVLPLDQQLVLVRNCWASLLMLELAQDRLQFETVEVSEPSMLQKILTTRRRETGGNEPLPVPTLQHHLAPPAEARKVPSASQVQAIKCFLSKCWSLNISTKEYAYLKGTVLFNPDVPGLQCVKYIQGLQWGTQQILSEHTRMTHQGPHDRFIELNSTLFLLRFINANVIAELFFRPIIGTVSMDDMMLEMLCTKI
hgDAF-12 ag = H. glycines DAF-12 receptor agonists, primary screen, cell-based, luminescence, HEK293, GAL4 fusion, UAS-luciferase; Nuclear hormone receptor DAF-12 (Heterodera glycines), GAL4 fusion; HEK293 GAL4-hgDAF12 UAS-luciferase reporter, agonist luminescence; normalized to butyrate control; activation, % at 6.8 µM; 1.8% of 370,000 active; AID 687014, 2013;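 active = activation above a cutoff set at the mean of all screened compounds plus 3 SD, cut at about 10% in these data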;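 also: 0% = DMSO wells and 100% = sodium butyrate wells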
ssDAF-12 act = S. stercoralis DAF-12 nuclear receptor activators, primary screen, cell-based, luminescence, HEK293, GRIP1 co-expression, lit1-tk-luc. Nuclear hormone receptor DAF-12 (Strongyloides stercoralis). AID 652126, 2013. 1% of 370,000 active. activation, % at 6.8 µM. HEK293 ssDAF-12/GRIP1 lit1-tk-luc reporter; % of 3 µM dafachronic acid response;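 active = activation above the mean over all tested compounds plus 3 SD, cut at about 0.9% in these data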;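 also: 0% = DMSO-only wells and 100% = 3 µM delta7-dafachronic acid wells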
DAX1 inh-2 = DAX1 (NR0B1) inhibitors on StAR promoter, primary screen, cell-based, luminescence, SF-1 (NR5A1), full-length DAX-1. 1.1% of 370,000 active. inhibition, % at 6.8 µM. AID 652010, 2013. HEK293T StAR-luciferase reporter, SF-1/DAX-1 repression relief;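 active = inhibition above the mean over all tested compounds plus 3 SD, cut at about 3.6% in these data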;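 also: 0% = DAX-1 cells with DMSO and 100% = cells lacking DAX-1 with DMSO; higher inhibition means more luminescence from relief of DAX-1 repression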
hcDAF-12 act = H. contortus DAF-12 nuclear receptor activators, primary screen, cell-based, luminescence, HEK293, lit1-tk-luc reporter; HEK293 hcDAF-12 lit1-tk-luc reporter; 0% DMSO, 100% Δ7-dafachronic acid; activation, % at 6.8 µM; 1.4% of 370,000 active; AID 652067, 2013;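 active = activation above the mean of all tested compounds plus 3 SD, cut at about 5.5% in these data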;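 also: 100% = response to 3 µM Δ7-dafachronic acid high control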
FXN GAA850 act = FXN promoter activators, primary screen, cell-based, luciferase luminescence, HEK293 lucGAA850; HEK293 lucGAA850 FXN promoter luciferase reporter, 24 h; percent of 10 µM SAHA response; activation, % at 6 µM; 0.56% of 360,000 active;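 active = activation above the average of all compounds screened plus 3 SD, cutoff fixed separately per campaign, cut at about 7.5% in these data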;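 also: 0% = DMSO wells and 100% = 10 µM SAHA wells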
Numbers without * were called inactive; · = no result given. Most compounds without a hit are left out; they make up all but 4.5% or so of the library.

SMILES | DAX1 inh-1 | hgDAF-12 ag | ssDAF-12 act | DAX1 inh-2 | hcDAF-12 act | FXN GAA850 act
CN1CCN(C(=S)Nc2cc([N+](=O)[O-])ccc2Cl)CC1 | 5.3* | 3 | -1 | 0 | 0 | -2
O=C(O)C1CCC(Cn2c(SCc3cc(=O)n4ccccc4n3)nc3ccsc3c2=O)CC1 (stereo unspecified) | 5.0* | 0 | -2 | 0 | -2 | 1
CCOc1cccc(C(=O)Nc2ccc3[nH]ncc3c2)c1 | 1 | 13* | -1 | 3 | 5 | 6
CC(=O)CCc1oc2ccc(C)cc2c1Cc1ccccc1 | 0 | 5 | 1.6* | 0 | 6.5* | 3
Cc1ccc(S(=O)(=O)N2CCN(C(=O)Cn3c(=O)oc4ccccc43)CC2)cc1 | 1 | 10 | 1.0* | 2 | 4 | 3
COc1ccc(C2Nc3cccc4cccc(c34)N2)cc1 | 0 | 6 | 0 | 0 | 5 | 5
Cc1ccccc1C(=O)N(C)[C@H]1C[C@H]2c3[nH]c4c(-c5ccccc5)cccc4c3CCN2C[C@H]1[C@H](C)O | · | -2 | -1 | -2 | -4 | ·
CC(=O)Nc1ccc(NC(=O)CSc2nnc(-c3cccs3)o2)cc1 | · | 0 | -1 | -4 | 1 | ·
COc1ccc(CC(=O)Nc2ccc(-c3ccc4nnc(C)n4n3)cc2)cc1OC | 5.7* | -5 | 0 | 1 | -1 | 3
CN1C(=O)c2cccc3c(S(=O)(=O)N(C)C)ccc1c23 | 2 | -1 | -1 | 1 | -2 | 2
O=C(NCCc1ccccc1)c1cccnc1 | 2 | 11* | -1 | 1 | 1 | 2
COCCn1c(SCC(=O)NCC(c2ccccc2)N(C)C)nc2sc3c(c2c1=O)CCC3 (stereo unspecified) | 1 | -3 | -1 | 0 | 0 | 4
CC(=O)C1=C(O)C(=O)N(C)C1c1ccccc1[N+](=O)[O-] (stereo unspecified) | 2 | -2 | 2.0* | 0 | 5 | 2
CC(C)NC(=O)C1CCN(C2CCN(C(=O)c3cc4c(s3)CCCCC4)CC2)CC1 | -3 | -1 | -1 | -1 | 1 | 0
CC(=O)Nc1ccc(N/C(=N\S(=O)(=O)c2ccccc2)c2ccccc2)cc1 | 0 | -1 | 0 | -3 | 0 | 0
CCCc1cc(C(=O)Nc2nccs2)cs1 | 0 | 12* | -1 | 3 | 4 | 3
Cn1cc(NC(=O)OCc2ccc(Cl)cc2)c(C(F)(F)F)n1 | 1 | 2 | 0 | 3.7* | 1 | 0
COc1ccc(-n2ncc3c(NCc4ccc5c(c4)OCO5)ncnc32)cc1 | 1 | 2 | -1 | -1 | 2 | 3
Oc1ccc(C2CNCc3sccc32)cc1O (stereo unspecified) | 0 | 0 | 1.0* | 0 | -2 | 1
Cc1[nH]c2ccccc2c1CC(=O)Nc1ccc(N(C)c2cccnc2)c(-c2cccc(Cl)c2)c1 | · | 0 | -1 | 1 | 4 | ·
CC(=O)NC(Cc1ccccc1)C(=O)OCC(=O)c1ccc(Br)cc1 (stereo unspecified) | 0 | 1 | -2 | 0 | 0 | 1
Cc1cc(C)nc(N/N=C/C=C/c2ccccc2)n1 | 0 | 1 | 0 | 1 | -2 | 1
CCCN(C(=O)Cc1csc(-c2ccccc2)n1)C1CCS(=O)(=O)C1 (stereo unspecified) | 1 | 0 | -1 | 0 | 0 | 2
Clc1ccc(OCCn2ccnc2)c(Cl)c1 | 8.9* | 1 | -2 | 0 | -2 | 1
CCOc1ccc(-c2nnc(-c3ccco3)o2)cc1OCC | 7.7* | 7 | -1 | 1 | -1 | 5
SMILES | DAX1 inh-1 | hgDAF-12 ag | ssDAF-12 act | DAX1 inh-2 | hcDAF-12 act | FXN GAA850 act
O=C(CC1CCCC1)NNC(=O)c1ccccc1O | 4 | 5 | 1.3* | 0 | 0 | 3
O=C1CNC(=O)/C(=C/c2ccco2)N1 | 4.4* | -5 | -1 | 0 | 0 | 2
O=C(CSc1nnc(COc2ccc(Cl)cc2)n1Cc1ccco1)Nc1ccc(OCc2ccccc2)cc1 | · | 1 | -2 | 0 | -1 | ·
C(/C=C\c1ccco1)=NN1CCN(Cc2cccc3ccccc23)CC1 | · | -4 | -2 | 0 | 0 | ·
CCC(C)c1ccc(NC(=O)CSc2nnc(-c3cccc(C)c3)n2C)cc1 (stereo unspecified) | · | -1 | -2 | -1 | -2 | ·
NC1=NC(=O)/C(=C/c2cn(CCC(=O)O)nc2-c2ccc(Cl)cc2)S1 | 0 | 1 | -1 | 0 | -1 | 2
N/C(=N\OC(=O)c1ccccc1[N+](=O)[O-])c1ccccn1 | 0 | 10* | 1 | 1 | 3 | 5
CC(NC(=O)CSc1ncccc1C(=O)O)C1CC2CCC1C2 (stereo unspecified) | 5.1* | 0 | -1 | 0 | -1 | 2
COC(=O)[C@]12C[C@H](CC(=O)N3CCC(c4ccccc4)CC3)C(=O)N(CCc3ccc(OC)c(OC)c3)C1=C[C@H](C1CCCC1)O[C@@H]2C | · | 4 | -2 | -1 | 1 | ·
O=C(COC(=O)C1=COCCO1)Nc1ccccc1 | 4.4* | 1 | 0 | 1 | 1 | 3
O=c1oc(-c2ccccc2)nc2sc3c(c12)CCC3 | 1 | -1 | -1 | 1 | 1 | 3
Cc1ccc(OC(=O)c2cccc(S(=O)(=O)N(C)C)c2)c(-n2nc3ccccc3n2)c1 | 2 | 10 | -1 | 3 | 5 | 5
CCc1nnc(NC(=O)c2ccc3c(=O)n4c(nc3c2)CCC4)s1 | 4.2* | 4 | -1 | 4.4* | 1 | 2
COc1ccc(C(=O)OCCCN(C)C2CN(Cc3cn(Cc4ccccc4F)nn3)S(=O)(=O)C2)cc1OC (stereo unspecified) | · | 5 | -2 | -1 | -3 | ·
CC(OC(=O)CNC(=O)C1CCCCC1)C(=O)NCc1ccccc1 (stereo unspecified) | 1 | -1 | 1.6* | 0 | 0 | 0
CCn1c(C)csc1=NC(=O)c1ccccc1O | 0 | 10 | 0 | 1 | 6.3* | 3
CCOc1ccccc1NC(=O)COC(=O)c1ccc2ccccc2n1 | -1 | 0 | -1 | 1 | 2 | 1
CN(CCc1ccccn1)c1ccccc1 | 1 | 12* | 0 | 0 | 6.2* | 5
O=C(NCc1ccc(Cl)cc1)c1ccc(CSc2nc3ccncc3[nH]2)cc1 | -2 | 0 | -1 | -1 | -2 | -2
